Results taken from PubChem BioAssay.
Calls of active or inactive are those of the source.

How the values were obtained:
[1] = system: Human papillomavirus type 1a protein E7 (residues 44-93); assay: small molecules binding HPV E7 44-93 – biochemical, small-molecule microarray, residues 44-93, 635 nm fluorescence, primary screen (AID 1108); details: fluorescence 635 nm, higher = more signal;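 further: E7 fragment applied at 1 µg/mL in TBST for 1 h at 4 C; score combines spot fluorescence with its signal to noise ratio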
[2] = hepatitis C replication reporter changes, two-sided – Huh7 cells, luciferase reporter, HCV replication inhibitor project, primary screen (AID 1109); details: Huh7 HCV replicon luciferase reporter, 48 h; higher = more signal;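 further: huh7 hepatoma cells harbouring a luciferase neomycin HCV replicon reporter; luciferase luminescence as measure of HCV replicon replication; test concentration not given here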
[3] = target: Left-right determination factor 2 (Homo sapiens) (UniProt O00292); assay: small molecules binding LEFTY2 protein – biochemical, small-molecule microarray, 635 nm fluorescence scan, primary screen (AID 1110); details: higher = more signal
Left-right determination factor 2 (Homo sapiens), sequence (O00292 whole entry, looked up): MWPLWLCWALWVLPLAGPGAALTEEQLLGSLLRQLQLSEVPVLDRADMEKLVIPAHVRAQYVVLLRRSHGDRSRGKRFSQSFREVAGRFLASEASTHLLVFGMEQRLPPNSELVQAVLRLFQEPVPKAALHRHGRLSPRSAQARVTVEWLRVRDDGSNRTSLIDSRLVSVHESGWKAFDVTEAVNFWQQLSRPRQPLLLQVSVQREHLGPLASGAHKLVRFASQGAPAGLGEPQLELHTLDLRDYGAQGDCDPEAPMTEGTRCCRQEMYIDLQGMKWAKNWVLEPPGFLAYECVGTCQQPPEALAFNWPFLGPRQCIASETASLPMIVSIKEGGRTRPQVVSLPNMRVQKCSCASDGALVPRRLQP

[4] = target: Calmodulin-1 (Homo sapiens) (UniProt P0DP23); assay: small molecules binding calmodulin-1 with EGTA – biochemical, small-molecule microarray, Cy5-labelled CALM1, profiling panel (AID 1111); details: Cy5-CALM1 binding fluorescence, higher = more signal;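 further: labelled calmodulin applied in Tris saline Tween buffer holding calcium plus EGTA and DTT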
[5] = target: Calmodulin-1 (Homo sapiens) (UniProt P0DP23); assay: small molecules binding Ca-loaded calmodulin-1 – biochemical, small-molecule microarray, Cy5-labelled CALM1, plus calcium, artefact control for SMM control-protein annotation, profiling panel (AID 1112); details: Cy5-CALM1 binding fluorescence, higher = more signal;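 further: score merges spot fluorescence with signal to noise from triplicate slides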
[6] = probe aWnt5a binding to arrayed compounds – biochemical, biotinylated probe, 635/667 nm fluorescence, primary screen (AID 1113); details: small-molecule microarray, higher = more signal;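 further: score merges 667 nm fluorescence intensity with signal-to-noise per printed feature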
[7] = probe aShh binding to arrayed compounds – biochemical, biotinylated probe, 635/667 nm fluorescence, primary screen (AID 1114); details: small-molecule microarray, higher = more signal;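 further: probe is biotin-labelled aShh protein from a stem cell growth factor screen; measures binding of labelled protein to compounds printed on the slide; score merges feature fluorescence at 667 nm with signal-to-noise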
[8] = probe aNog binding to arrayed compounds – biochemical, biotinylated probe, 635/667 nm fluorescence, primary screen (AID 1115); details: small-molecule microarray, higher = more signal;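 further: probe is biotinylated aNog protein used at 0.15 µg/mL for 1 h at 4 C; z-score combines 667 nm fluorescence of each spot with its signal to noise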
[9] = target: Torsin-1A-interacting protein 1 (Homo sapiens) (UniProt Q5JTV8); assay: compound microarray binding of lysate hLAP1 – cell lysate, small-molecule microarray, COS7 lysate, 635/667 nm fluorescence, primary screen (AID 1116); details: 635 nm fluorescence, higher = more signal
Torsin-1A-interacting protein 1 (Homo sapiens), sequence (Q5JTV8 whole entry, looked up): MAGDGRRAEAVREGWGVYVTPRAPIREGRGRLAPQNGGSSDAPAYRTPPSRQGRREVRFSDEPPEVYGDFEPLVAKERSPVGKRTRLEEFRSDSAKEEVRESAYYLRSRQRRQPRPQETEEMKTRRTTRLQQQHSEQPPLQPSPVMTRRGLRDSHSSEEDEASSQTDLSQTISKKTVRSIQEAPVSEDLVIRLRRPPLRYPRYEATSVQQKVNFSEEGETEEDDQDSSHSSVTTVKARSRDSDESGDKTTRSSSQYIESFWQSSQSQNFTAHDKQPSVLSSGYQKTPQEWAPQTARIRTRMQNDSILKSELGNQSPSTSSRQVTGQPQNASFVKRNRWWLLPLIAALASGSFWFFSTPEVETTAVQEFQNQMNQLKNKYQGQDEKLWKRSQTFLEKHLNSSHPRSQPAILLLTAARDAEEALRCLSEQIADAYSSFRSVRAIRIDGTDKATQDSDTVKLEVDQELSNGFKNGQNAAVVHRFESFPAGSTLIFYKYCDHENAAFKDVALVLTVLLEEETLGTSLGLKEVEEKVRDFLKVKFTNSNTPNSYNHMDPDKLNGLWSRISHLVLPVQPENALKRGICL

[10] = target: Alpha-bungarotoxin (Bungarus multicinctus) (UniProt P60615); assay: compounds binding labelled alpha-BTX control protein – biochemical, small-molecule microarray, Alexa647 label, 635/667 nm fluorescence, artefact control for SMM control protein annotation, profiling panel (AID 1117); details: alpha-BTX-A647 binding fluorescence, higher = more signal
Alpha-bungarotoxin (Bungarus multicinctus), sequence (P60615 whole entry, looked up): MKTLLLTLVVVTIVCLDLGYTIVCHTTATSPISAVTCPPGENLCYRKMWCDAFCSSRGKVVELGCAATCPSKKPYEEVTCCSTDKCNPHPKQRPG

Albumin (Bos taurus) = Albumin (Bos taurus) (UniProt P02769); assay: compounds binding labelled BSA control protein – biochemical, small-molecule microarray, Alexa647 label, 635/667 nm fluorescence, artefact control for SMM control protein annotation, profiling panel (AID 1118); details: BSA-A647 binding, fluorescence 635 nm, higher = more signal;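 further: score merges 667 nm emission intensity and signal-to-noise per printed compound spot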
Albumin (Bos taurus), sequence (P02769 whole entry, looked up): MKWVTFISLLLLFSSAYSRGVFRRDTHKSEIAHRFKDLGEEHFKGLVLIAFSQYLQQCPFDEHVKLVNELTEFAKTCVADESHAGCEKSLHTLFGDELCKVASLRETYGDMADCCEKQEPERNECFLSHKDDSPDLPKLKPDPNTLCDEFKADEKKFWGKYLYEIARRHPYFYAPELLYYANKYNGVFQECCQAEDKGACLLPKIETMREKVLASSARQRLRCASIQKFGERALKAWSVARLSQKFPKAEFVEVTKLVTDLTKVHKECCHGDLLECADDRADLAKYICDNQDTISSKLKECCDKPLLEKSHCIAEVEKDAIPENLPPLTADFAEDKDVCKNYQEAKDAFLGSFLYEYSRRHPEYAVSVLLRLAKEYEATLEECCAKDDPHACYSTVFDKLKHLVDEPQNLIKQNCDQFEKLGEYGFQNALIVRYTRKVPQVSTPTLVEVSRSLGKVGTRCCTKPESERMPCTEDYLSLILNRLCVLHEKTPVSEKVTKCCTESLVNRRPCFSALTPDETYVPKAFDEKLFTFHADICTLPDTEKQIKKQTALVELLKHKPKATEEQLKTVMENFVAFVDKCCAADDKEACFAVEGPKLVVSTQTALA

[11] = probe aXIP binding to arrayed compounds – biochemical, NeuroSMM set, 635/667 nm fluorescence, primary screen (AID 1119); details: small-molecule microarray, higher = more signal, called active from +8 up or from −8 down;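 further: probe is the protein aXip251-270 applied at 1 µg/mL to compound-printed slides; binding of probe to printed compounds measured as 667 nm fluorescence plus signal to noise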
[12] = probe aNOTCH3 binding on compound microarray – biochemical, small-molecule microarray, 635/667 nm fluorescence, primary screen (AID 1120); details: higher = more signal;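 further: probe is a biotin-tagged antibody raised against NOTCH3 rather than NOTCH3 protein; score merges spot fluorescence near 667 nm with spot signal to noise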
[13] = probe aNOTCH2 binding on compound microarray – biochemical, small-molecule microarray, 635/667 nm fluorescence, primary screen (AID 1121); details: higher = more signal;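 further: score merges feature fluorescence read at 667 nm with its signal to noise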
[14] = target: Carbonic anhydrase 2 (Homo sapiens) (UniProt P00918); assay: compounds binding carbonic anhydrase 2 – biochemical, small-molecule microarray, Alexa647-labelled CAII, profiling panel (AID 1122); details: CAII-A647 binding fluorescence, higher = more signal
[15] = COS7 lysate on small-molecule microarray, probe aHis, 635 nm (AID 1123); details: COS7 cell lysate, fluorescence, higher = more signal;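 further: z-score combines 667nm fluorescence intensity with signal-to-noise per printed compound spot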
[16] = probe aLAP1 signal on lysate-treated microarray – cell lysate, small-molecule microarray, COS7 lysate, primary screen (AID 1124); details: probe aLAP1, fluorescence, higher = more signal;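 further: lysate comes from COS7 cells expressing LAP1 and is applied at 0.3 µg/mL; score merges spot fluorescence near 667 nm with signal-to-noise over triplicate slides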
Sam68 (KHDRBS1) = assay: compounds binding KHDRBS1 protein – biochemical, small-molecule microarray, 635 nm fluorescence, primary screen (AID 1125); details: higher = more signal;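 further: score merges 667 nm channel intensity with signal to noise over triplicate slides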
[17] = system: Chordin-like protein 2 (CHRDL2); assay: compounds binding chordin-like 2 – biochemical, small-molecule microarray, 635 nm fluorescence, primary screen (AID 1126); details: fluorescence 635 nm, higher = more signal;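 further: printed compound slides probed with Chrdl2 protein at 4 µg/mL for 1 h at 4 C; score merges 667 nm emission intensity with signal to noise over three replicate slides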
[18] = target: Concanavalin-A (Canavalia ensiformis) (UniProt P02866); assay: compounds binding concanavalin A lectin – biochemical, small-molecule microarray, Alexa647 label, 635 nm, artefact control for SMM control protein annotation, primary screen (AID 1127); details: ConA-A647 binding fluorescence, higher = more signal;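 further: z combines 667 nm emission intensity with signal-to-noise across three replicate slides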
Concanavalin-A (Canavalia ensiformis), sequence (P02866 whole entry, looked up): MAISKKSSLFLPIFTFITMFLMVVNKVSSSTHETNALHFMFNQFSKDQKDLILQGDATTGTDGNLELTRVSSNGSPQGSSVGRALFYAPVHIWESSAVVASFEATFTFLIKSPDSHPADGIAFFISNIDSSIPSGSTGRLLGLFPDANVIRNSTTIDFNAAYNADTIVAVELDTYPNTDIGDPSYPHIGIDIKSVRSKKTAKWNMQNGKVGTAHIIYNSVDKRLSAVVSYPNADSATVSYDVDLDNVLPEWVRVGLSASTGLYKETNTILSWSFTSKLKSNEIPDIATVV

| Structure (SMILES) | composite z-score [1] | z-score [2] | composite z-score [3] | composite z-score [4] | composite z-score [5] | composite z-score [6] | composite z-score [7] | composite z-score [8] | composite z-score [9] | composite z-score [10] | composite z-score (Albumin (Bos taurus)) | composite Z-score [11] | composite z-score [12] | composite z-score [13] | composite z-score [14] | composite z-score [15] | composite z-score [16] | composite z-score (Sam68 (KHDRBS1)) | composite z-score [17] | composite z-score [18] |
| --- | --- | --- | --- | --- | --- | --- | --- | --- | --- | --- | --- | --- | --- | --- | --- | --- | --- | --- | --- | --- |
| CC(C)=CCCC(C)=CCON=C1C[C@@H](O)[C@@H](O)[C@@H]2[C@@H]3C(=O)N(c4cccc(Oc5ccccc5)c4)C(=O)[C@@H]3CC[C@@H]12 | 1.21 | -1.36 | 0.353 | 0.33 | -0.126 | -0.13 | -0.0064 | -0.287 | 0.444 | 0.305 | 0.633 | -0.174 (inactive) | -0.0026 | -0.0686 | 0.112 | 0.956 | -0.0676 | 0.877 | 0.418 | 0.0876 |
| CCc1cc2c(nc1CC)CCN(CCC(C)=NO[C@H](C)c1cn([C@H](CO)Cc3ccccc3)nn1)C2 | 0.21 | -2.38 | 0.437 | -0.315 | -0.439 | -0.0165 | 1.19 | -0.4 | 0.967 | 0.568 | 0.867 | -0.51 (inactive) | 0.189 | -0.101 | 0.0934 | 0.287 | 0.022 | 0.708 | 0.357 | -0.0875 |
| CO[C@H]1COC(=O)CC=C[C@H](C)[C@@H](OC)COC(=O)[C@H](C)COC(=O)CC=C[C@@H]1C | -0.61 | 0.507 | 1.33 | -0.774 | -1.62 | -0.154 | -0.439 | -0.303 | -0.396 | -0.876 | -1.2 | 0.559 (inactive) | 0.0306 | -0.133 | -0.425 | -0.552 | 0.975 | -0.106 | 1.43 | -0.55 |
| COc1ccc(O[C@H]2C=C[C@@H](c3ccccc3)O[C@@H]2COC(=O)CCC(C)=NO[C@@H]2O[C@H](COC(C)=O)[C@@H](OC(C)=O)[C@H](OC(C)=O)[C@H]2OC(C)=O)cc1 | 1.29 | -1.88 | 0.511 | -0.126 | -0.643 | -0.0944 | -0.206 | -0.53 | 0.38 | 0.731 | 0.303 | -0.211 (inactive) | 0.0322 | -0.211 | -0.0481 | 0.752 | 0.0839 | 1.32 | 0.786 | 0.544 |
| COC(=O)[C@H](C)NC(=O)CCC1CC(OC(=O)NCc2ccc3c(c2)OCO3)CC2(CCCC(COC(=O)NCC3CCCCC3)O2)O1 (stereo not given in full) | 1.37 | -1.48 | 0.764 | 0.369 | -0.0553 | 0.0775 | -0.138 | 0.656 | 0.173 | 0.54 | 0.569 | -0.0882 (inactive) | -0.0111 | -0.0947 | 0.234 | 1.19 | -0.111 | 1.29 | 0.435 | 1.05 |
| COC(=O)CC=C[C@@H](C)[C@@H](C=NOCC[C@@H]1C=C[C@H](OC(C)=O)[C@@H](COC(C)=O)O1)OC | 0.107 | -0.488 | 0.589 | -1 | -1.78 | -0.0346 | 0.284 | -0.205 | 0.473 | -0.484 | -0.395 | 0.181 (inactive) | -0.0006 | -0.115 | -0.0197 | 0.849 | -0.0402 | 0.411 | 0.432 | -0.319 |
